Assay outcomes as filed in PubChem BioAssay.
Mito fusion yeast: qHTS Assay for Small Molecule Inhibitors of Mitochondrial Division or Activators of Mitochondrial Fusion. S. cerevisiae fusion-defective mutant growth rescue, CellTiterGlo 48 h. 320,000 tested, 0.23% active. Potency, µM (series often up to 46.1 µM), without a hit: at the top dose growth rescue (activation), hits mostly activators; note: potency is the fitted concentration of half-maximal effect; % of control where 0% means no effect; nearly all actives have a fitted effect of over 45% in size
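S. cerevisiae fusion-defective temperature-sensitive mutants (e.g. fzo1-1, mgm1-5) grown 48 h at 37C in YPEG (ethanol/glycerol non-fermentable) medium with 23 nl compound per well; growth rescue read as CellTiterGlo luminescence.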
Anesthetic bind: qHTS Assay for Identification of Novel General Anesthetics. Ferritin light chain (Equus caballus), P02791. apoferritin/1-aminoanthracene competitive binding, fluorescence. Potency, µM (titrated, usually from 77.5 µM), for inactives: top-dose activity change, negative = displacement, hits mostly inhibitors. 350,000 tested, 0.074% active; note: potency is the fitted concentration of half-maximal effect; % is set by controls: 0 for no effect and ±100 for the full control effect; nearly all actives have a fitted effect of over 20% in size
Target sequence (P02791 2-175 limits assumed): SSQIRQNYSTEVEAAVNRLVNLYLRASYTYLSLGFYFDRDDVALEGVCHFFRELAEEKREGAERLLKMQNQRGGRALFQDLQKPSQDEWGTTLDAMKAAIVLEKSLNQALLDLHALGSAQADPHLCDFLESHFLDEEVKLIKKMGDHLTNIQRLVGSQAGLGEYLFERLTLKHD
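Steps: apoferritin (10 uM) was premixed with half-saturated 1-AMA in PBS, compounds were pin-transferred, plates stood 10 min at room temperature, fluorescence was read at 380/535 nm, and curves were fitted with a Hill equation.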
TDP-43 yeast inh: qHTS of TDP-43 Inhibitors; Potency, µM (doses to about 46.1 µM), without a hit: at the top dose growth rescue (activation), usual class: activators; TDP-43 expressing yeast growth rescue, BacTiter-Glo, 24 h; 410,000 tested, 1.8% active; AID 652104, 2013; note: potency is the fitted concentration of half-maximal effect; % of control where 0% means no effect; nearly all actives have a fitted effect of over 50% in size
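Luminescence from BacTiter-Glo reports growth of TDP-43-expressing yeast after 24 hr at 30 deg C with compound. Cells were raffinose-pregrown to mid-log, then seeded in galactose medium at OD600=0.02.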
aSyn yeast inh: qHTS of alpha-syn Inhibitors. Yeast expressing alpha-synuclein, growth rescue, BacTiter-Glo, 24 h. Potency, µM (top dose mostly 46.1 µM), for inactives: at the top dose growth rescue (activation), actives largely listed as activators. 370,000 tested, 0.14% active. AID 652106, 2013; note: potency is the fitted concentration of half-maximal effect; % of control where 0% means no effect; nearly all actives have a fitted effect of over 65% in size
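Readout is rescue of growth in alpha-synuclein-expressing yeast, so inhibitors of toxicity appear as activators. Growth after 24 hr at 30 deg C in galactose medium is quantified by luminescence.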
pAkt inh: HTS Assay for Inhibitors of Akt Phophorylation: Primary Screen; Neuro2A IGF-stimulated pAkt S473 HTRF, 20 min; stronger effect = lower value; activity change, % for hits at 50 µM; 360,000 tested, 0.32% active; AID 651550, 2012; in the data active = activity change below about -80%; inconclusive = mostly about -51% to -80%; note: % is set by controls: 0 for no effect and ±100 for the full control effect
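Neuro2A cells in DMEM with 0.5% FBS, overnight at 37 deg C, given compound at single 50 µM final, then IGF (6 nM final) for 20 min at 37 deg C. Lysed; phospho-Akt Ser473 by HTRF after 24 h, 665/615 ratio.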
CCT chaperon mod: High-Throughput Screening for Modulators of Cytosolic Chaperonin Activity; purified chaperonin ATPase assay, HTRF ADP detection, 30 min; activity change, % (test concentration not listed), hits read low; 360,000 tested, 0.3% active; AID 651819, 2012; in the data active = activity change below about -30%; note: % is set by controls: 0 for no effect and ±100 for the full control effect
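TRiC at 40 or 20 nM final (batch-dependent) in 30 mM Tris pH 7.4, 100 mM KCl, 5 mM MgCl2, 1 mM DTT, with compound at single 76 uM and 10 uM ATP, 30 min at 37 deg C. ADP detected by HTRF Transcreener, 665/615 ratio.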
Starred values were filed as active, the others as inactive; i = inactive; ? = inconclusive; · = not tested or not shown; [ ] = dose if it differs, or a comment. The list is not random: actives were taken first. Their share in the collection is about 2.5%. Unless noted, calls come from the whole dose curve; as a rule, active = well fitted curve in the direction sought with a large enough effect; inconclusive = small, poorly fitted or top-dose-only effect, or another doubt; inactive = no such curve, though single readings can be large; an effect the other way counts as inactive or inconclusive.

SMILES	Mito fusion yeast	Anesthetic bind	TDP-43 yeast inh	aSyn yeast inh	pAkt inh	CCT chaperon mod
CCCn1nc(C(=O)NNC(=O)CCCOc2ccc(OC)cc2)c2ccccc2c1=O	1%	·	14%	2%	i	-76*
C[C@H]1CC[C@H]2C(=O)N3[C@H](c4ccccc4Br)[C@@H](C)CC[C@H]3C(=O)N2[C@@H]1c1ccccc1Br	22µM*	-10%	·	·	·	·
O=C(O)C1CC(CCCP(=O)(O)O)CCN1 (centres undefined)	·	-4%	·	·	·	·
c1ccc(CN(CCN(Cc2ccccn2)Cc2ccccn2)Cc2ccccn2)nc1	·	-2%	·	·	·	·
CC(C)CC(=O)Nc1sc2c(c1C(=O)O)CCCCC2	15%	-9%	11µM*	-8%	i	-3
Cc1cc2nc3c(nc2cc1C)C1(C(=O)N(C)C)CCC3(C)C1(C)C (centres undefined)	0%	-12%	?	-10%	-110%*	-1
Clc1cccc(Cc2c(-c3ccccc3)nc3c4ccccc4ccn23)c1	·	·	11µM*	?	i	-2
COc1cccc(C(=O)N2c3nc(-c4ccco4)nn3C3(CCCCC3)[C@@H]3CCCC[C@@H]32)c1	·	?	13%	·	·	·
O=C1c2ccccc2C(=O)N1c1cccc(-c2csc(Nc3ccc4c(c3)OCO4)n2)c1	19%	13%	·	·	·	·
COC(=O)c1ccc(COc2nc(C)cc(C)c2C#N)o1	13%	-10%	-5%	5%	i	-2
CCOc1ccc(C(=O)Nc2ccc3oc(-c4cccc5ccccc45)nc3c2)cc1	·	12%	8%	·	·	·
COc1cc(-c2cc(=O)c3c(C)cc(O)cc3o2)cc(OC)c1OC	·	·	0%	0%	i	-5
CC(=O)N1c2ccc(S(=O)(=O)NCCC(=O)N3CCCC(C)C3)cc2CC1C (centres undefined)	11µM*	-6%	?	5%	i	-3
Cc1ccc(/C=C/C(=O)O)cc1S(=O)(=O)N1CCc2ccccc21	16%	1%	7.9µM*	10%	i	-1
CCc1ccc(C2=CC(c3cccc(OC)c3OC)n3c(nc4ccccc43)N2)cc1 (centres undefined)	·	-2%	1%	·	·	·
COc1ccc(C(=O)Nc2cccc(OC(=O)c3ccc(C)c(C)c3)c2)cc1	4%	-11%	-25%	-6%	i	0
Cc1ccccc1NC(=O)COC(=O)c1ccccc1OCC(=O)Nc1ccc(Br)cc1	·	·	·	-3%	·	·
O=C1C2ON(c3ccccc3)C(c3ccccc3F)C2C(=O)N1c1ccccc1 (centres undefined)	-4%	-10%	-25%	-6%	i	1
Cc1cc(C)cc(NS(=O)(=O)c2c(C)nc3scc(C)n3c2=O)c1	·	-9%	?	·	·	·
CCCCCS(=O)(=O)CCCCCCCCCCn1c(-c2ccc(O)cc2)c(C)c2cc(O)ccc21	·	31%	·	·	·	·
O=C(c1cn(-c2ccccc2)nc1-c1ccc(F)cc1)N1CCOCC1	7%	?	0%	-1%	i	-2
CCN(CC)c1ccc(/C=C2\C=Cc3ccccc32)cc1	·	·	·	2%	·	·
COC(=O)c1nn(C23CC4CC(CC(C4)C2)C3)c2c1C(=O)N(c1ccc(Br)cc1)C2=O	-2%	3%	-1%	-2%	i	-3
COc1ccc(C(=O)Nc2ccnn2C2CCN(Cc3ccccn3)CC2)cc1	-1%	-10%	-3%	-3%	i	-35*
CCOC(=O)C1C(=O)NC(N2CCN(Cc3ccccc3)CC2)=NC1c1ccccc1 (centres undefined)	1%	-12%	-27%	0%	-87%*	-5
SMILES	Mito fusion yeast	Anesthetic bind	TDP-43 yeast inh	aSyn yeast inh	pAkt inh	CCT chaperon mod
O=C(c1cc(COc2ccc(F)cc2Cl)on1)N1CCN(C2CCCC2)CC1	-1%	?	-3%	-6%	i	-1
Cc1c(NC(=O)c2cc(-n3cnnc3)ccc2Cl)cccc1-c1nc2ccccc2s1	-3%	3%	-22%	-10%	-88%*	-3
C/C(=N\NC(=O)c1ccccc1Cl)c1ccccn1	-35%	2%	18%	-2%	i	2
Cc1ccc(Sc2c(C)nn(C(=O)COc3ccccc3Br)c2C)cc1	·	6.3µM*	22%	·	·	·
NC1C(N)C(N)C1N (centres undefined)	·	·	·	2%	·	·
Nc1c(Cl)cc2c(c1Br)Cc1ccccc1-2	·	·	-10%	0%	i	-3
COc1ccc(Cl)cc1NC(=O)CN(C)CC(=O)Nc1ccc(C)cc1Br	-6%	3%	18µM*	3%	i	3
COc1ccc(C(=O)OCc2c(-c3ccccc3)ncc3ccccc23)cc1	·	·	?	19%	i	-1
N#C/C(=C\c1ccco1)Sc1nc2ccccc2s1	15%	?	16µM*	-13%	i	-3
COCCCNC(=S)N1CCN(c2nc(-c3ccc(Cl)cc3)cs2)CC1	·	·	13µM*	-18%	i	-3
COc1ccc(-n2c(SCC(=O)O)nc3sc4c(c3c2=O)CCC4)cc1	6%	-2%	-15%	-10%	i	-1
CC/C(=N\NC(=O)CSCc1ccc(Cl)cc1)c1ccc2c(c1)OCCO2	-1%	18µM*	7%	4%	i	-4
CCCCCCCCOc1c(OC)cc(/C=C/C(=O)N2CCN(c3ccc(C)c(C)c3)CC2)cc1OC	·	2%	·	·	·	·
COc1ccc(C)cc1NC(=O)Nc1cccc(C(=O)O)c1	-5%	-3%	-16%	-2%	i	-3
Cc1cc(C)nc(Sc2ncnc3sc4c(c23)CCC4)n1	-1%	-4%	20µM*	0%	i	0
O=S(=O)(NCc1ccc(Cl)cc1)NCc1ccccc1F	8%	-2%	-12%[0.397 µM]	9%	i	-3
CCOc1ccc(CCNC(=O)CCn2cccc2)cc1OCC	-1%	-8%	-2%	2%	i	-1
CCOc1ccc(C2=CC(c3cccc(Br)c3)n3c(nc4ccccc43)N2)cc1Cl (centres undefined)	·	44%	13µM*	·	·	·
